Source: PubChem BioAssay (EPA / NIEHS)
Results filed as inconclusive are left out. Activity calls are given as the source filed them. How the source made its calls, unless noted: active means hit-call score of the fitted dose curve at least 0.9, where 1 is the maximum; inactive means score below 0.9.

Tests used:
[1] = target: Hepatocyte nuclear factor 4-alpha (Homo sapiens) (UniProt P41235); test: ATG_HNF4a_TRANS: Attagene TRANS-FACTORIAL HepG2 Assay for human Hepatocyte Nuclear Factor 4 alpha (HNF4a) (AID 2282982; active means hit-call score of the fitted dose curve at least 0.9, where 1 is the maximum); conditions: HepG2 HNF4a transactivation reporter, mRNA readout
Sequence of Hepatocyte nuclear factor 4-alpha (Homo sapiens) (P41235 whole entry, looked up, the tested form may be a part): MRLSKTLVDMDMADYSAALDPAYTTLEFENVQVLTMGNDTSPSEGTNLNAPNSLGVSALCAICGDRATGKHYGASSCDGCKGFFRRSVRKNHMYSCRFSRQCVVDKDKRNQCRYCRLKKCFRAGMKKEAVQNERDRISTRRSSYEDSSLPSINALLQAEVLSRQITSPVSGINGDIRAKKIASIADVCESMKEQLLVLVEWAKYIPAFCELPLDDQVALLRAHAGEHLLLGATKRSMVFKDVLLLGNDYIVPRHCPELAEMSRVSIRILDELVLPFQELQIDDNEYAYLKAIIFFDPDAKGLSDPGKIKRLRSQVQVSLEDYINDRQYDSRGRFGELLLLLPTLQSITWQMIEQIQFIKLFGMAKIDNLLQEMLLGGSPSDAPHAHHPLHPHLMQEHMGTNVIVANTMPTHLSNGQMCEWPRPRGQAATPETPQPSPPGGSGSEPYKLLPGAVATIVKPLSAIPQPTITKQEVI
Method in brief: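 Readout is fluorescent reporter-transcript fragments resolved by capillary electrophoresis after RT-PCR from HepG2 cells dosed for 24 h. Cells carried transfected GAL4-UAS reporter constructs measuring exogenous NR-GAL4 chimera activity; DMSO served as baseline.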

[2] = ATG_M_06_TRANS: Attagene TRANS-FACTORIAL HepG2 Assay for M06 Transcription Factor (Internal Marker) (AID 2282983; active means hit-call score of the fitted dose curve at least 0.9, where 1 is the maximum); conditions: HepG2 Attagene TRANS M06 internal marker reporter
Method in brief: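 Measured by capillary electrophoresis of fluorescently labelled RT-PCR products, this endpoint reflects reporter mRNA in HepG2 cells harbouring exogenous NR-GAL4 reporter constructs after 24 h exposure, with DMSO as baseline.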

[3] = ATG_M_32_TRANS: Attagene TRANS-FACTORIAL HepG2 Assay for M32 Transcription Factor (Internal Marker) (AID 2282984; active means hit-call score of the fitted dose curve at least 0.9, where 1 is the maximum;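 further: transcript level of a background control reporter unit measured by RT-PCR and capillary electrophoresis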); conditions: HepG2 Attagene TRANS M32 internal marker reporter
Method in brief: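 Measures reporter mRNA induction in human HepG2 liver cells after 24 h chemical treatment. Transcripts from transiently transfected GAL4-UAS reporter units are amplified, fluorescently labelled and sized by capillary electrophoresis; gain of signal relative to DMSO.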

[4] = target: Nuclear receptor subfamily 4 group A member 2 (Homo sapiens) (UniProt P43354); test: ATG_NURR1_TRANS: Attagene TRANS-FACTORIAL HepG2 Assay for human Nuclear Receptor Related Protein 1 (NURR1) (AID 2282985; active means hit-call score of the fitted dose curve at least 0.9, where 1 is the maximum); conditions: HepG2 Attagene TRANS reporter, mRNA readout
Sequence of Nuclear receptor subfamily 4 group A member 2 (Homo sapiens) (P43354 whole entry, looked up, the tested form may be a part): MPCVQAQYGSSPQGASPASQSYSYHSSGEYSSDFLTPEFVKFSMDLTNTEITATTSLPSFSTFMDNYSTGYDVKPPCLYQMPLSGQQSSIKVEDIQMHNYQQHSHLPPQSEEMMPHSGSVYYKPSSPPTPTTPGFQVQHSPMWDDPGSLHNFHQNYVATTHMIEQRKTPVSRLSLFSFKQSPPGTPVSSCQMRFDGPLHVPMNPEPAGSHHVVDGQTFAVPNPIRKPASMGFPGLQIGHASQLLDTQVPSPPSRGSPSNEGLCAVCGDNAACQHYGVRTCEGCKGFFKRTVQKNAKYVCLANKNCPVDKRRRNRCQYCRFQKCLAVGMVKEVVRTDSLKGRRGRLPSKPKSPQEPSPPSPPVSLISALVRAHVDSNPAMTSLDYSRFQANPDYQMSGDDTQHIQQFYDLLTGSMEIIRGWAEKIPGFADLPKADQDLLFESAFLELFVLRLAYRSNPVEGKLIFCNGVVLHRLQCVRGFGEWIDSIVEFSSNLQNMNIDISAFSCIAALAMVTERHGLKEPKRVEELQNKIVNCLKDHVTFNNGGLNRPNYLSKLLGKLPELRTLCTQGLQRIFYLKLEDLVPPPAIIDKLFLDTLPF
Method in brief: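 Transient transfection of HepG2, human liver cells, with multiple GAL4-UAS reporter transcription units. Cells dosed 24 h, RNA isolated, reverse-transcribed, PCR-amplified, FAM-labelled, HpaI-digested, sized by capillary electrophoresis. DMSO served as negative control.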

[5] = target: Transcriptional activator Myb (Homo sapiens) (UniProt P10242); test: ATG_Myb_CIS: Attagene CIS-FACTORIAL HepG2 Assay for human Myeloblastosis (Myb) Proto-Oncogene Transcription Factor (AID 2282986); conditions: HepG2 Attagene CIS-FACTORIAL Myb reporter transcription; actives raise or lower the signal
Sequence of Transcriptional activator Myb (Homo sapiens) (P10242 whole entry, looked up): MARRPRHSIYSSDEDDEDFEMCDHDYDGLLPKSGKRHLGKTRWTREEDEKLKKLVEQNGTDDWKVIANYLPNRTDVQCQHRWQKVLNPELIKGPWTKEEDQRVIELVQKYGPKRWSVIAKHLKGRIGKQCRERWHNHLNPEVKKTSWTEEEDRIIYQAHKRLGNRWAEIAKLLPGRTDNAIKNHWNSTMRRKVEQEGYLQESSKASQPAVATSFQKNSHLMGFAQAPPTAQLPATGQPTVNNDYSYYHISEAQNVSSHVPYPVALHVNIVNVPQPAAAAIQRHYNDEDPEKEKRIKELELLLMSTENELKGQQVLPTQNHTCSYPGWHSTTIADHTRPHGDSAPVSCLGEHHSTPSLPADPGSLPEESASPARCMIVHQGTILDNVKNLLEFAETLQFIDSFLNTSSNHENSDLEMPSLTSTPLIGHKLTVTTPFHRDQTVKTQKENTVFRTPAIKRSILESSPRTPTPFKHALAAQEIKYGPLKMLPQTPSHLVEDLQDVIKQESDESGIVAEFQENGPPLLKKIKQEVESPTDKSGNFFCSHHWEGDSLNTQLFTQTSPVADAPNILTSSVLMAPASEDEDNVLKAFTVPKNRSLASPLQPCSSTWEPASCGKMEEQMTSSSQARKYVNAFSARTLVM
Method in brief: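 HepG2, transient MRTU transfection (cis-element promoters, endogenous TF activity), 24 h compound exposure. Readout: reporter mRNA via RT-PCR, 6-FAM labeling, HpaI digest, capillary electrophoresis. Gain/loss fit vs DMSO.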

[6] = target: Nuclear respiratory factor 1 (Homo sapiens) (UniProt Q16656); test: ATG_NRF1_CIS: Attagene CIS-FACTORIAL HepG2 Assay for human Nuclear Respiratory Factor 1 (NRF1) Orphan Gene (AID 2282987); conditions: HepG2 NRF1 cis-element reporter, Attagene multiplex; actives raise or lower the signal
Sequence of Nuclear respiratory factor 1 (Homo sapiens) (Q16656 whole entry, looked up): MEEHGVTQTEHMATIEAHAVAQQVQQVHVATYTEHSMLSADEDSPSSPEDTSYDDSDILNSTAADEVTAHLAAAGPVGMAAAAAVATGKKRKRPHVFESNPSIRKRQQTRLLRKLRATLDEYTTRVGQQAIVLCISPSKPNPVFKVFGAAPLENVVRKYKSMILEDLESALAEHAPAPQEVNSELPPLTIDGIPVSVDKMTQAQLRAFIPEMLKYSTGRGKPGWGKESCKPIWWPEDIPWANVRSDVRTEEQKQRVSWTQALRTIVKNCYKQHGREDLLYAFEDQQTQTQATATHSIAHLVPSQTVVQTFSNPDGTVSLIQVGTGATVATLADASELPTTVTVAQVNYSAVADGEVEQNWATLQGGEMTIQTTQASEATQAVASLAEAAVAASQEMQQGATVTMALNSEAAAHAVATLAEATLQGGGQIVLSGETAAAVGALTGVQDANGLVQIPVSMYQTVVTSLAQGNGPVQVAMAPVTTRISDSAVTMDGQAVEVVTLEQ
Method in brief: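 Endogenous NRF1-driven reporter transcription measured in transiently transfected human HepG2 liver cells. Readout: reporter mRNA by RT-PCR and capillary electrophoresis with fluorescence detection, 24 h post-dosing. Gain or loss of signal fitted relative to DMSO baseline.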

[7] = ATG_NFI_CIS: Attagene CIS-FACTORIAL HepG2 Assay for human Nuclear Factor I (NFI) (AID 2282989); conditions: HepG2 cis-regulatory reporter, NFI response element transcription; actives raise or lower the signal
Method in brief: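 Endogenous TF activity in HepG2 cells transiently transfected with cis-element-driven multiplexed reporter units, read 24 h after dosing. Reporter mRNA quantified by RT-PCR, 6-FAM labelling, HpaI digestion and capillary electrophoresis; bidirectional fit versus DMSO.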

[8] = target: Myc proto-oncogene protein (Homo sapiens) (UniProt P01106); test: ATG_Myc_CIS: Attagene CIS-FACTORIAL HepG2 Assay for human Myelocytomatosis (Myc) Proto-Oncogene Transcription Factor (AID 2282990); conditions: HepG2, Attagene cis-reporter transcription factor activity; actives raise or lower the signal
Sequence of Myc proto-oncogene protein (Homo sapiens) (P01106 whole entry, looked up): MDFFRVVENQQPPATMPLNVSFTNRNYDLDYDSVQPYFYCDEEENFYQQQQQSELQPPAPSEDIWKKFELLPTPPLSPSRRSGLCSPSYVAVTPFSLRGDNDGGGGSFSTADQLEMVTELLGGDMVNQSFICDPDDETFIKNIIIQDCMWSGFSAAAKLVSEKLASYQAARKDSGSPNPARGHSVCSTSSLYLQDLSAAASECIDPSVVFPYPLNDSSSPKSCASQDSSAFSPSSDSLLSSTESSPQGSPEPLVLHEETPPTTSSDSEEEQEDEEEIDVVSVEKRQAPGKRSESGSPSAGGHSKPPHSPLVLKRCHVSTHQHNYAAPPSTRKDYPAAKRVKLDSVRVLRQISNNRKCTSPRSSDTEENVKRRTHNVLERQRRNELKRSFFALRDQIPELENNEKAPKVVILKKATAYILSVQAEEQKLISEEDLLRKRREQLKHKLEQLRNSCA
Method in brief: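 HepG2, transient MRTU transfection (cis promoters, endogenous TFs); 24 h dosing; TriZol RNA → oligo(dT) RT → PCR → 6-FAM primer extension → HpaI cut → CE. Bidirectional fit vs DMSO.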

[9] = ATG_NF_kB_CIS: Attagene CIS-FACTORIAL HepG2 Assay for human Nuclear Factor Kappa B (NF-kB) (AID 2282991); conditions: HepG2 Attagene cis-factorial NF-kB reporter mRNA; actives raise or lower the signal
Method in brief: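 Read-out: reporter transcript levels quantified by RT-PCR plus capillary electrophoresis of 6-FAM-labelled, HpaI-cut fragments. Transfected HepG2 cells, 24 h compound exposure, endogenous NF-kB-driven cis element; gain or loss scored versus DMSO.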

[10] = ATG_NRF2_ARE_CIS: Attagene CIS-FACTORIAL HepG2 Assay for human Nuclear Factor Erythroid 2 Related Factor 2 (NFR2) response to Antioxidant Response Elements (ARE) (AID 2282992); conditions: HepG2 Attagene ARE/NRF2 reporter, transcription factor activity; actives raise or lower the signal
Method in brief: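 Multiplexed reporter mRNA profiling in HepG2 after a 24 h chemical exposure. Curves fitted in both directions relative to DMSO negative control.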

[11] = ATG_Oct_MLP_CIS: Attagene CIS-FACTORIAL HepG2 Assay for human Octamer-Binding Transcription Factor (Oct) (AID 2282993); conditions: HepG2 Attagene cis-factorial Oct reporter, mRNA; actives raise or lower the signal
Method in brief: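 HepG2 cells transiently transfected with cis-element-driven reporter transcription units (endogenous TF activity); 24 h compound exposure. Reporter mRNA quantified by RT-PCR, 6-FAM labelling, HpaI digestion and capillary electrophoresis; bidirectional fit versus DMSO baseline.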

[12] = target: Cellular tumor antigen p53 (Homo sapiens) (UniProt P04637); test: ATG_p53_CIS: Attagene CIS-FACTORIAL HepG2 Assay for human p53 Transcription Factor (AID 2282994); conditions: HepG2 p53 cis-element reporter, Attagene mRNA; actives raise or lower the signal
Sequence of Cellular tumor antigen p53 (Homo sapiens) (P04637 whole entry, looked up): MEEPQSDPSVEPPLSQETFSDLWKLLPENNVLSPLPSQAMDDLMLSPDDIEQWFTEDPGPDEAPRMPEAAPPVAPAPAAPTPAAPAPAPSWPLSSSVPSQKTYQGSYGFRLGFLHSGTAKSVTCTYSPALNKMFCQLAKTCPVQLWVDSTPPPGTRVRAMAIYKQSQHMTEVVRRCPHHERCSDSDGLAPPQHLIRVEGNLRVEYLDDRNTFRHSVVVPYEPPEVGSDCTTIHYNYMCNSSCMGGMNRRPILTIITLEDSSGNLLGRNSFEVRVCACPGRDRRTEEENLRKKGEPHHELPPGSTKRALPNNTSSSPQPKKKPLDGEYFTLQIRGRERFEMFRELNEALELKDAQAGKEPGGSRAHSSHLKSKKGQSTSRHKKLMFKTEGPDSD
Method in brief: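 Multiplexed reporter mRNA assay in human HepG2 liver cells; cis-regulated units report endogenous factor activity. Values come from bidirectional curve fitting against DMSO negative control after 24 h treatment.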

[13] = target: Oxysterols receptor LXR-beta (Homo sapiens) (UniProt P55055); test: ATG_LXRb_TRANS: Attagene TRANS-FACTORIAL HepG2 Assay for human Liver X Receptor beta (LXRb) (AID 2282981; active means hit-call score of the fitted dose curve at least 0.9, where 1 is the maximum); conditions: HepG2 Attagene TRANS GAL4-LXRb reporter, mRNA
Sequence of Oxysterols receptor LXR-beta (Homo sapiens) (P55055 whole entry, looked up, the tested form may be a part): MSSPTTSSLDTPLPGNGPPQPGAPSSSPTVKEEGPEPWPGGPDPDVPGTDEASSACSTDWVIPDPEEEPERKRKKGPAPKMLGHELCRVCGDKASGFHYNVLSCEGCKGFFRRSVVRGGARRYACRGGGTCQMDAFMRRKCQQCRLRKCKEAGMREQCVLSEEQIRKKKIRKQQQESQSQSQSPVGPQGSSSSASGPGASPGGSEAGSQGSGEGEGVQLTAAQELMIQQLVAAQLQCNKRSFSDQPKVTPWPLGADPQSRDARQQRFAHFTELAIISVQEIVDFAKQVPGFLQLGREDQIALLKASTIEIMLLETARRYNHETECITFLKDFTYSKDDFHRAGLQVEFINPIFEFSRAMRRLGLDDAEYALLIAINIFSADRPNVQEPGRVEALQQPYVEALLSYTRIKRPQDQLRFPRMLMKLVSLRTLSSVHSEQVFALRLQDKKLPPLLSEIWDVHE
Method in brief: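 Transient transfection HepG2 (multiplexed RTUs, GAL4-UAS); NR-Gal4 chimera; 24 h exposure; RNA → RT-PCR → 6-FAM primer extension → HpaI → CE; increase vs DMSO.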

Measured: outcome

CCCC(O)C(CC)CO (centres undefined)
not listed: [13]
inactive: all other assays above

CN(C)C(=O)Nc1ccccc1
not listed: [1] | [2] | [3] | [12]
inactive: all other assays above

CC1(C)CC(N)CC(C)(CN)C1 (centres undefined)
inactive: all assays above

CC(=O)Oc1c(C)c(C)c2c(c1C)CC[C@@](C)(CCC[C@H](C)CCC[C@H](C)CCCC(C)C)O2
not listed: [2] | [9]
inactive: all other assays above

Nc1ccn([C@H]2CC[C@@H](CO)O2)c(=O)n1
not listed: [3] | [4] | [13]
inactive: all other assays above

COc1ccc(C(C)=O)cc1
not listed: [1] | [2] | [3] | [9]
inactive: all other assays above
